Laboratory results published in ChEMBL document CHEMBL4513216, “Probing the Open Global Health Chemical Diversity Library for Multistage-Active Starting Points for Next-Generation Antimalarials” (ACS Infect Dis, 2020).
The campaign covered roughly 65,000 compounds. About 2,100 (3.2%) showed an effect of 50% or more. The median lay at about -52%. Shown is part of a subset that was picked to be rich in strong results.

test system: Plasmodium falciparum; experiment: Screen against P. falciparum Asexual Blood Stage (ABS), at 5uM; type: functional, Dd2; conditions: tested at 5 uM

SMILES | INHIBITION [%]
COCCN1CCCC12CCN(Cc1cccnc1OC)CC2 | -66.3
CN(Cc1cccc(O)c1)CC1CCCN(CCc2ccc(Cl)cc2)C1 (stereo not given) | 83.5
CCN1CCN(c2ccc(C(=O)NCCOC)cc2F)CC1 | -56
Clc1cncc(N2CCN(Cc3ccon3)CC2)n1 | -51.3
Cc1nccn1CCCN1CCCC(c2ccccc2)C1 (stereo not given) | 77.8
CC(C)CNC(=O)C1(Cc2ccccc2-c2cccs2)CCNC1 (stereo not given) | 71.7
O=S(=O)(c1cccc(Cl)c1)N1C[C@@H]2CCN[C@@H]2C1 | 88.1
CN(C)c1ncc2c(n1)C1(CCN(Cc3ccccc3)C1)COC2 (stereo not given) | 27.6
CCN1C[C@H]2CCN(Cc3ccncc3)C(=O)[C@@H]2C1 | -66.4
COc1cc(N2CC[C@@H]3[C@@H](CC2)OCCN3CC2CC2)ncn1 | -53.8
COc1c(C2SCC(=O)Nc3[nH]ncc32)cc2c(c1OC)OCO2 (stereo not given) | -32.3
COCCN1CCC2(COCc3c(C)nc(N(C)C)nc32)C1 (stereo not given) | -49.6
Cc1c(Cl)c(C(=O)N2CC(c3cccnc3)C2)nn1C | -53.6
COCCN1C[C@@H]2COC[C@@H](CC(=O)NCc3cccnc3)[C@@H]2C1 | -108
Cc1sc2nc(CCN)nc(N(CCN(C)C)CC3CCCO3)c2c1C (stereo not given) | 70.2
CCN1CCN(Cc2csc(C(C)C)n2)CC1 | -17.1
CC(=O)N1C[C@@H]2CN(Cc3cccnc3)CCO[C@@H]2C1 | -51.9
CCC(C)N1CCc2nc(N3CCCC3)nc(NC(C)C)c2C1 (stereo not given) | 78
c1ccc(NC[C@@H]2CCC[C@@H]3CN(Cc4csnn4)C[C@@H]32)nc1 | 62
CCc1nc(CN2CCCN(C(=O)Cc3cccs3)CC2)cs1 | 3.65
CCN(CC)C[C@H]1CN2CC[C@H]1C[C@@H]2CNC(=O)Nc1ccsc1 | 8.11
CC(Cn1ccnc1)NCc1cc(Br)c2c(c1)OCO2 (stereo not given) | 6.16
CC(C)N1CCC(N(C)c2ccnc(N(C)C)n2)CC1 | 39.1
CN(C)CCN1CCC2[C@@H]1CCN2Cc1ccc2c(c1)OCO2 (stereo not given in full) | 72.5
CNC(=O)[C@H]1C[C@@H]2CN(C(=O)c3cncc(C)c3)C[C@@H]2N1C | -93.3

SMILES | INHIBITION [%]
Cc1cc(N2CCCC(O)(CN(C)C)C2)c2cc3c(cc2n1)OCO3 (stereo not given) | 80.2
CO[C@H]1CCN(c2ncc(F)cn2)[C@@H]2CN(Cc3ccco3)C[C@H]12 | 63.7
Cn1cc(CN2C[C@H]3CCC[C@@]3(COc3ccccn3)C2)cn1 | 66.1
C[C@@H]1CN(Cc2ccco2)CCN1C(=O)Cc1ccccc1F | -154
O=C(COc1cccc(F)c1)N1C[C@@H](O)[C@H](N2CCOCC2)C1 | -17.5
NC1(C(=O)NCC2CCCN(Cc3ccccc3F)C2)CCCC1 (stereo not given) | 85.6
Cc1ccc(-n2nnc(CC(=O)N3CCN(C(C)C)CC3)c2C)cc1 | -42.3
c1ccc(CO[C@@H]2CN(Cc3cccnc3)[C@@H]3COC[C@@H]32)nc1 | -165
COCCN1CCCC2(CCC(=O)N2Cc2cccnc2)C1 (stereo not given) | -66.3
CCC1CNCc2cc3c(OC)ccc(OC)c3nc2O1 (stereo not given) | -11
CCS(=O)(=O)N1CCN(C)c2ncccc2C1 | -45.7
c1ccc(OC[C@@H]2CCC[C@@]23CNCCO3)nc1 | 66.9
CSCC(=O)NS(=O)(=O)c1ccc(C#N)c(C(F)(F)F)c1 | -52.2
Cc1ccccc1CC(=O)N1C[C@@H](O)[C@H](N2CCOCC2)C1 | -16.5
CCn1ccnc1CN(C)C1CCCN(Cc2ccccc2F)C1 (stereo not given) | 70.4
Cc1cccc(CN2C[C@@H]3CN(Cc4ccoc4)CCO[C@@H]3C2)n1 | -60.3
CCN1CCN(c2ccc(F)cc2C(C)NCc2ccnn2C)CC1 (stereo not given) | 76.3
O=C(Nc1ccccc1)C1=NOC2(CCCNC2)C1 (stereo not given) | -22.7
O=C(NCc1cccnc1)[C@H]1CN2CCC1C[C@@H]2Cn1cc(CO)nn1 (stereo not given in full) | -46.1
O=S(=O)(Cc1ccccc1Cl)NCCCN1CCCC1 | 79.2
CCOCCN1CCN(CC(O)c2cc(Cl)ccc2Cl)CC1 (stereo not given) | 78.5
O=C([C@@H]1C[C@@H]2CCN(Cc3ccccn3)C[C@H]2O1)N1CCCO1 | -36.6
O=C(Cc1ccccn1)N1CCN2C[C@H](Oc3cncnc3)C[C@H]2C1 | -1.9
Fc1ccccc1Cn1c(C2CCNCC2)cc2cccnc21 | 88.7
O=C1[C@H]2CN(Cc3ccoc3)C[C@H]2CN1Cc1cccnc1 | -10

SMILES | INHIBITION [%]
O=C(NC1CCC1)[C@@H]1C[C@@H]2CCN(Cc3ccncc3)C[C@H]2O1 | -70.1
CNC(=O)CN1CCC12CCN(C(=O)Cc1ccccc1)C2 (stereo not given) | -6.6
Cc1ccc(C(=O)N2C[C@@H]3CCCO[C@@H]3[C@H](N3CCCC3)C2)cn1 | -108
Clc1cc(Cl)cc(CN2CCC(NCc3ncc[nH]3)CC2)c1 | 84.7
CC[C@H]1CN2CC[C@H]1C[C@@H]2CNCc1ccc(OC)cc1 | 7
C[C@@H]1CN(Cc2ccsc2)C[C@]12CCN(Cc1cccnc1)C2=O | -45.2
CCOc1cc(CNCCCn2ccnc2)cc(Cl)c1OCC | 77.3
CC(Nc1nc(-c2ccncc2)nc2c1CCNC2)c1ccccc1 (stereo not given) | 71.5
CNC(=O)[C@H]1C[C@@H]2CN(Cc3c(C)noc3C)C[C@@H]2N1C(C)=O | -19.9
Cc1ccc(N2CC[C@@H]3CN(Cc4c[nH]cn4)C[C@@H]3C2)nn1 | -66.7
CC(C)NC(=O)NC[C@H]1C[C@@H]2CCN1C[C@@H]2CN(C)c1ccccc1 | -37.9
COc1ncnc(N)c1CNCCc1ccccc1 | -136
FC1(F)CCNCC12CCN(c1cccnc1)C2 (stereo not given) | 66.6
CC1CN(Cc2ccccc2)CCCN1CCNS(C)(=O)=O (stereo not given) | 71.7
O=C(c1ccccc1)C1CCN(Cc2cc3c(cc2O)CCC3)CC1 | 90.1
c1cc(COC[C@]23COC[C@H]2CN(Cc2ccncc2)C3)ccn1 | -118
c1ccc(COC[C@@]23CCC[C@@H]2CN(Cc2ccccn2)C3)nc1 | -56.9
CC1CN(CCc2ccncc2)CCO1 (stereo not given) | -107
O=S(=O)(c1ccccc1)N1C[C@@H]2CCN[C@@H]2C1 | 24.4
CCCc1nc(C(=O)N[C@H]2COC[C@@H]2N2CCN(C)CC2)cs1 | -49.3
O=C1CO[C@@H]2CN(Cc3ccncc3)C[C@H]2N1Cc1ccncc1 | -52.2
Cc1c(CN2CCCC(C(=O)c3ccccc3)C2)cc(C#N)n1C (stereo not given) | 44.6
Cn1cc(C(=O)N2CC[C@@H]3[C@@H]2CCN3Cc2ccncc2)cn1 | -137
CCOc1ccc2ccccc2c1CNCC1CCNCC1 | 91.6
Cc1nc(C2(NCC(=O)NCc3cccs3)CCCCC2)no1 | -130

SMILES | INHIBITION [%]
FC1(F)CCN(Cc2cccnc2)CC12CCN(c1ccccc1)C2 (stereo not given) | 85.3
CN1CC(c2ccccc2)CC2(CCN(Cc3ncc[nH]3)CC2)C1 (stereo not given) | 82.5
c1ccc(C2CN(C3CC3)CC3(CCN(Cc4cscn4)CC3)C2)cc1 (stereo not given) | 80.4
CC(C)(C)CC(=O)N1C[C@@H]2C[C@@H]1CN2 | 30
Cc1nc(CN2CCO[C@H]3CN(C(=O)c4ccncc4)C[C@H]32)cs1 | -109
COc1ccccc1COCC(O)CN1CC(n2cccn2)C1 (stereo not given) | 78.9
CCN1CCN(CC(O)c2cc(Cl)ccc2Cl)CC1 (stereo not given) | 77
CCOc1ccc(CNCCCn2ccnc2)cc1Cl | 87.7
CC(Cc1ccccn1)N(C)Cc1ccc2c(c1)CCO2 (stereo not given) | 8.31
Cc1nn(C)c2ncc(S(=O)(=O)N3CCCN4CCCC4C3)cc12 (stereo not given) | -18.1
CCN1CC(c2ccccc2)CC2(CCN(Cc3ncc[nH]3)CC2)C1 (stereo not given) | 88.1
c1ccc(OC[C@]23COC[C@H]2CN(C2CCOCC2)C3)nc1 | 2.04
Cc1cccc(CN2CC3C[C@]3(NC(=O)c3ccoc3)C2)n1 (stereo not given in full) | -67.9
COCCN(CC1CC1)c1nc(CCN)nc2sc(C)c(C)c12 | 77.5
COC(=O)N1C[C@@H]2CC[C@H]1CN(Cc1ccncc1)C2 | -81.6
Cc1nc(NCC2CC2)nc2c1COCC21CCN(C)C1 (stereo not given) | -73.6
CCc1noc(C(C)N2CCNCC2)n1 (stereo not given) | -31.4
COc1cc(N2C[C@H]3CCN(CCN4CCCC4)C[C@H]3C2)ncn1 | -52.5
Clc1ccc(C2(CNC3=NCCN3)CC2)cc1 | 83.2
CN(C)c1ncc2c(c1C(=O)O)CCN(Cc1ccco1)C2 | -111
Fc1ccc(C2(CNC3=NCCN3)CCCC2)cc1 | 83.5
OCCCN1CCc2[nH]nc(C(c3ccccc3)c3ccccc3)c2C1 | 73
Cc1noc(C)c1CN1CCO[C@H]2[C@H](Oc3ccccn3)CC[C@@H]21 | -42.5
CCN(CCN(C)C)c1nc(CCN)nc2sc(C)c(C)c12 | 89.8
Fc1ccc(Cc2cnc(C3CCCN3)cn2)cc1 (stereo not given) | 45.6
